Source: the supplement of paper PMC11732987, “Enantioselective OTUD7B fragment discovery through chemoproteomics screening and high-throughput optimisation” (Communications Chemistry, 2025)

target: USP14 (UniProt P54578); assay: log2 ratio of Biotin-Ahx-Ub-VS probe labelling (fragment/DMSO); higher = less target engagement (more negative = stronger competition), active = hit call of the paper (q ≤ 0.05, log2 ratio ≤ -1); details: compound concentration: 200 uM; treatment time: 3 h
Description: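 Competitive ABPP in HEK293T cell lysate. Lysates were treated with each chloroacetamide fragment at 200 µM for 3 h, then with Biotin-Ahx-Ub-VS (0.5 µM, 1 h), NeutrAvidin-enriched and analysed by diaPASEF LC-MS/MS. Protein LFQ was median-normalised; average log2 ratio is fragment/DMSO from an unpaired t-test (n=3 treated, n=44 DMSO). Hits: q ≤ 0.05, log2 ratio ≤ -1, unique peptides ≥ 2.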

USP14, sequence (P54578 whole entry, the tested form may be a part): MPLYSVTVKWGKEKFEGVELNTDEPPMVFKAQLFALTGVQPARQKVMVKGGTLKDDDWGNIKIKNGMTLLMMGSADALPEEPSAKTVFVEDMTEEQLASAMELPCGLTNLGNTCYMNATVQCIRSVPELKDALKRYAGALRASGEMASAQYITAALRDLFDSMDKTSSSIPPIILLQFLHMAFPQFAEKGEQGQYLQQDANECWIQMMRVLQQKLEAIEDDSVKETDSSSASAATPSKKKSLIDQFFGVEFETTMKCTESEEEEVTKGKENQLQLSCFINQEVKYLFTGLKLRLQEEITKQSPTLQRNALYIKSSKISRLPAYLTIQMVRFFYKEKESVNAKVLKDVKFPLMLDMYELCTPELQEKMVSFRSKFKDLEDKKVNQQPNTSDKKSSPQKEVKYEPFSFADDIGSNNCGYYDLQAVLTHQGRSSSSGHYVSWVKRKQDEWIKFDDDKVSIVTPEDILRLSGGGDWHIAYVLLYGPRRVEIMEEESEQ

log2 ratio of Biotin-Ahx-Ub-VS probe labelling, inactive:
O=C(CCl)N1CCC(C(=O)N2CCCC2)CC1 -0.0629, O=C(CCl)NC1CCCCNC1=O (configuration not stated) -0.476, O=C(CCl)Nc1cc2c(cc1Cl)OCCO2 0.233, O=C(CCl)N1CCOC2(CCC2)C1 0.0484, N#Cc1ccc(CNC(=O)CCl)cc1 -0.177, CC(NC(=O)CCl)c1cccc(Cl)c1 (configuration not stated) -0.42, COc1ccccc1C(C)NC(=O)CCl (configuration not stated) -0.458
